The text below walks through data of PubChem BioAssay (Tox21).

Test [1] is described as follows: Nuclear factor erythroid 2-related factor 2/antioxidant responsive element (Nrf2/ARE) small molecule agonists: qHTS cell viability counter screen in human keratinocytes (AID 1919968; active = well fitted cell-killing curve with a large enough effect in the repeat runs; also: nearly all actives have a fitted effect of over 55% in size; also: potency is read from the fitted curve at half-maximal effect). An outline of the steps: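 After a 5 h attachment period, ARE-reporter keratinocytes were dosed with compounds in DMSO and then cultured 23 h at 37 C. Cell viability came from CellTiter-Fluor signal read after a further 1 h.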
For orientation: qHTS replaces the single test concentration by a dilution series.

A short description of test [2]: Nuclear factor erythroid 2-related factor 2/antioxidant responsive element (Nrf2/ARE) small molecule agonists: luciferase reporter gene qHTS assay in human keratinocytes (AID 1919969). Also: nearly all actives have a fitted effect of over 35% in size. Also: potency is read from the fitted curve at half-maximal effect. A general note: Reporter assays use an easily measured gene product as a stand-in for the process of interest.
The target of test [3] is Gonadotropin-releasing hormone receptor (Homo sapiens) (UniProt P30968). Description: Human gonadotropin-releasing hormone receptor (GnRHR) small molecule agonists, calcium flux assay in GnRHR-HEK293 cells (AID 1920063). Also: nearly all actives have a fitted effect of over 35% in size. In short, it runs like this:
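We seeded human GnRHR-expressing HEK293 cells for 18 hours, loaded them with calcium dye for an hour at 37 C, added test compounds, and recorded fluorescence intensity kinetically for three minutes.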

Test [4] is described as follows: G protein-coupled receptor (GPCR) small molecule agonists, calcium flux assay: HEK293 wild type cell line counter screen (AID 1920065). In short, it runs like this:
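Calcium-sensitive dye, loaded 1 h at 37 C into cells cultured 18 h, reports compound-evoked calcium release as fluorescence (Ex/Em 480/540), measured over 3 min. Agonist mode; 15-point titrations, triplicate.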
In general terms: Calcium assays in cells follow changes in intracellular calcium, usually with a dye or a luminescent sensor.

Test [5] in a line: p53 small molecule agonists, cell-based qHTS assay with human liver microsomes (AID 1963577).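 Also: p53 response element beta-lactamase reporter cells with liver microsomes plus NADPH.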 In short, it runs like this: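 16 h, 37 C exposure of p53RE-bla cells to compounds with human liver microsomes and NADPH (0.5 mg/mL final each); detection via LiveBLAzer mixture, 2 h dark at room temperature.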
Test [6] in a line: p53 small molecule agonists, cell-based qHTS assay with rat liver microsomes (AID 1963578). In short, it runs like this:
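With rat liver microsomes and NADPH present (0.5 mg/mL final each), p53RE-bla cells are treated with compound for 16 h at 37 C. LiveBLAzer detection mixture is then applied for 2 h at room temperature in the dark.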

The nature of test [7]: p53 small molecule agonists, cell-based qHTS assay with human liver microsomes: qHTS cell viability counter screen (AID 1963579). Also: nearly all actives have a fitted effect of over 45% in size. Also: potency is read from the fitted curve at half-maximal effect. An outline of the steps:
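In this multiplexed counter screen, the reporter plates were subsequently treated with CellTiter-Glo so that cell viability, reflected by luminescence, could be recorded for p53RE-bla cells dosed 16 h with compounds under microsomal activation (HLM and NADPH).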

Test [8] in a line: p53 small molecule agonists, cell-based qHTS assay: qHTS cell viability counter screen (AID 1963581). Also: nearly all actives have a fitted effect of over 45% in size. An outline of the steps:
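Following 5 h attachment, HCT-116 p53RE-bla cells took up compound for 16 h at 37 C; the reporter was read with B/G FRET substrate (2 h RT), and viability then via CellTiter-Glo ATP luminescence.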

The nature of test [9]: p53 small molecule agonists, cell-based qHTS assay (AID 1963582; active = well fitted activation curve with a large enough effect in the signal ratio in the repeat runs, not every such curve was filed as active; the % refers to the signal ratio). An outline of the steps: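 In this cell-based concentration-response screen, a p53 response element drives beta-lactamase; cells received DMSO-borne compounds after 5 h culture and were incubated a further 16 h before FRET substrate development.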
For test [10], the target named is 5-hydroxytryptamine receptor 2A (Homo sapiens) (UniProt P28223). The experiment in a line: 5-hydroxytryptamine receptor 2A (HTR2A) small molecule antagonists, cell-based qHTS assay (AID 1963586). Also: nearly all actives have a fitted effect of over 45% in size. An outline of the steps: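 Antagonist-mode intracellular calcium assay: DOI (4 nM) added after 5 min compound pre-incubation at room temperature to dye-loaded HTR2A-CHO cells. Fluorescence followed for 3 min, sampled every second.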

For test [11] the target is unchanged. Description: 5-hydroxytryptamine receptor 2A (HTR2A) small molecule agonists, cell-based qHTS assay (AID 1963587). Also: nearly all actives have a fitted effect of over 30% in size. An outline of the steps: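 Kinetic calcium-flux fluorescence (2 min, 1 sec intervals) after compound addition in agonist mode. HTR2A-CHO cells were cultured 18 h, then dye-loaded 1 h at 37 C.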
Test [12] addresses Muscarinic acetylcholine receptor M1 (Homo sapiens) (UniProt P11229). Description: Cholinergic receptor muscarinic 1 (CHRM1) small molecule agonists, cell-based qHTS assay (AID 1963589). Also: nearly all actives have a fitted effect of over 35% in size. In short, it runs like this:
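Measures agonist-induced intracellular calcium rise. Stable human CHRM1 CHO line, 1 h dye load at 37 C, compounds from DMSO, kinetic fluorescence read.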

The nature of test [13]: cAMP Responsive Elements (CRE) small molecule agonists, cell-based qHTS assay (AID 1963590). An outline of the steps:
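A CRE-responsive beta-lactamase reporter in HEK 293T cells was used. Treatment ran 3 h at 37 C; detection used LiveBLAzer B/G FRET substrate for 2 h at room temperature.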

In test [14] the target is Beta-2 adrenergic receptor (Homo sapiens) (UniProt P07550). Description: Adrenergic beta2 receptor (ADRB2) small molecule antagonists, cell-based qHTS assay (AID 1963592). Also: series mostly up to about 92 µM; nearly all actives have a fitted effect of over 50% in size. An outline of the steps:
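Cells (CHO, stable ADRB2 overexpression) incubated 18-20hr at 37C; compounds added from DMSO; agonist mix (1nM isoproterenol, 100uM IBMX, 25uM Ro-20-1724) added; 0.5hr RT; d2-cAMP and anti-cAMP-cryptate added; 1hr RT; 665/615 nm read.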

The target is the same in test [15]. Description: Adrenergic beta2 receptor (ADRB2) small molecule agonists, cell-based qHTS assay (AID 1963593).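 Also: CHO cells stably overexpressing human ADRB2.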 In short, it runs like this:
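CHO cells stably over-expressing ADRB2 were plated overnight at 37C, then dosed with compounds plus a stimulation mix containing 100uM IBMX and 25uM Ro-20-1724 for 0.5hr at room temperature. cAMP was measured by HTRF competition, 1hr.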

In test [16] the target is D(2) dopamine receptor (Homo sapiens) (UniProt P14416). Description: Dopamine D2 receptor (DRD2) small molecule agonists, cell-based qHTS assay (AID 1963594). Also: nearly all actives have a fitted effect of over 35% in size. In short, it runs like this:
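cAMP accumulation in DRD2-HEK293 cells measured by HTRF after 1 h detection; compounds added 10 min before NKH477 (200nM […]) forskolin-analogue stimulation, 30 min at room temperature, with Ro20-1724 present at 0.1 mM final.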

For test [17] the target is unchanged. Description: Dopamine D2 receptor (DRD2) small molecule antagonists, cell-based qHTS assay (AID 1963595; active = well fitted inhibition curve with a large enough effect in the signal ratio in the repeat runs, with a control signal flat; the % refers to the signal ratio). In short, it runs like this:
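In this cell-based antagonist screen, compounds act for 10 min at room temperature before a 30 min challenge with 12 nM quinpirole and 200 nM NKH477. cAMP is quantified by HTRF competition in DRD2-HEK293 cells containing 0.1 mM Ro20-1724.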

Test [18] is described as follows: p53 small molecule agonists, cell-based qHTS assay with rat liver microsomes: qHTS cell viability counter screen (AID 1963580). Also: nearly all actives have a fitted effect of over 45% in size. In short, it runs like this: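 HCT-116 p53RE-bla, 4,000 cells/well, 5 h pre-incubation; cpd + rat liver microsomes 0.5 mg/mL + NADPH 0.5 mg/mL (final); 16 h, 37 C; CellTiter-Glo, 30 min RT; luminescence.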
Test [19] addresses Muscarinic acetylcholine receptor M1 (Homo sapiens) (UniProt P11229). The experiment in a line: Cholinergic receptor muscarinic 1 (CHRM1) small molecule antagonists, cell-based qHTS assay (AID 1963588). Also: nearly all actives have a fitted effect of over 40% in size. An outline of the steps: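 CHRM1-CHO calcium-flux assay, antagonist mode. Cells were seeded 18 h, dye-loaded 1 h at 37 C and given compound for 5 min at RT, then acetylcholine was added at 50nM. FDSS fluorescence was read 3 min; 15 concentrations, three runs.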

Test [20] in a line: cAMP Responsive Elements (CRE) small molecule antagonists, cell-based qHTS assay (AID 1963591; active = well fitted inhibition curve with a large enough effect in the signal ratio in the repeat runs, not every such curve was filed as active; the % refers to the signal ratio). An outline of the steps: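 HEK293T cells carrying a CRE-driven beta-lactamase reporter receive compound and NKH477 (0.25 uM final) for 3 h. Fluorescence from LiveBLAzer B/G FRET substrate is read after 2 h at room temperature.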

Values joined by “and” are separate entries in the source; they are usually repeats but may differ in a detail not shown here. Identical values can stand only once. Records with an inconclusive call do not appear. More than one record can exist for a structure, and the calls need not agree. Active and inactive are the calls of the source. Unless noted, calls follow the shape of the full dose curve.

Chain of Beta-2 adrenergic receptor (Homo sapiens) (P07550 whole entry, looked up): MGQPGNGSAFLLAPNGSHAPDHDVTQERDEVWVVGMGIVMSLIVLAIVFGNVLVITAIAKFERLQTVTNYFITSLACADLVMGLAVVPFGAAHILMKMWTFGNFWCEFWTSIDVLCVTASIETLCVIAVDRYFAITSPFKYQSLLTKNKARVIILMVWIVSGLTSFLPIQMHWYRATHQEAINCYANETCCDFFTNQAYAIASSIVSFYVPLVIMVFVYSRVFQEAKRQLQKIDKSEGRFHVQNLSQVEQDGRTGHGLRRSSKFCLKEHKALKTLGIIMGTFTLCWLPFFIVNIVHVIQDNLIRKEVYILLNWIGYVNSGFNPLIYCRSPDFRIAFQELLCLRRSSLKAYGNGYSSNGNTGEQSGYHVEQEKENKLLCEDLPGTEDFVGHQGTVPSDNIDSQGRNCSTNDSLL
Chain of D(2) dopamine receptor (Homo sapiens) (P14416 whole entry, looked up): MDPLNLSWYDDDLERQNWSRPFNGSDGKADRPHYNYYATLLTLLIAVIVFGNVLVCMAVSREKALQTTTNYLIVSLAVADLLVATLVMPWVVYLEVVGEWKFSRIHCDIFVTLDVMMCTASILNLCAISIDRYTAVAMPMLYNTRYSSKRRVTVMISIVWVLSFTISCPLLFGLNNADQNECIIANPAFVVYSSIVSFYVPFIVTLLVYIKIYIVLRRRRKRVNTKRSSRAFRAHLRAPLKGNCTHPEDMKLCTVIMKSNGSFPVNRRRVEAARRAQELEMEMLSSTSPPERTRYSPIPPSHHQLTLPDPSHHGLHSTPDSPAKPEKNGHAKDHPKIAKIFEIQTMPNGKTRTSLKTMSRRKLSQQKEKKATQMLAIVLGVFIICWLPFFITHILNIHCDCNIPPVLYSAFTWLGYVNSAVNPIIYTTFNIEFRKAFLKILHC
Chain of 5-hydroxytryptamine receptor 2A (Homo sapiens) (P28223 whole entry, looked up): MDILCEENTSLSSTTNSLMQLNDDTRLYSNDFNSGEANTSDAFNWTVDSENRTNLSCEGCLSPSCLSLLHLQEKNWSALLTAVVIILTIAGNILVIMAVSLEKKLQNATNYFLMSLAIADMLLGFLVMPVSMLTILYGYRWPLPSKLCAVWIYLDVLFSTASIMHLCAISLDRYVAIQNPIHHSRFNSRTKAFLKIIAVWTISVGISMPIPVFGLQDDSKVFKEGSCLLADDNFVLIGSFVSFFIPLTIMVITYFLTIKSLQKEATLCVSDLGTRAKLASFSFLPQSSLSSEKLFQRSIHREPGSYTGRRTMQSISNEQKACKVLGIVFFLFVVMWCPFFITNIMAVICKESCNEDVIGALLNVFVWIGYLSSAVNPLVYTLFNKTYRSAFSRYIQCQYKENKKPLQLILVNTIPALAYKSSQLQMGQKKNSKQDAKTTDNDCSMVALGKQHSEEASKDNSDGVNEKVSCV
Chain of Muscarinic acetylcholine receptor M1 (Homo sapiens) (P11229 whole entry, looked up): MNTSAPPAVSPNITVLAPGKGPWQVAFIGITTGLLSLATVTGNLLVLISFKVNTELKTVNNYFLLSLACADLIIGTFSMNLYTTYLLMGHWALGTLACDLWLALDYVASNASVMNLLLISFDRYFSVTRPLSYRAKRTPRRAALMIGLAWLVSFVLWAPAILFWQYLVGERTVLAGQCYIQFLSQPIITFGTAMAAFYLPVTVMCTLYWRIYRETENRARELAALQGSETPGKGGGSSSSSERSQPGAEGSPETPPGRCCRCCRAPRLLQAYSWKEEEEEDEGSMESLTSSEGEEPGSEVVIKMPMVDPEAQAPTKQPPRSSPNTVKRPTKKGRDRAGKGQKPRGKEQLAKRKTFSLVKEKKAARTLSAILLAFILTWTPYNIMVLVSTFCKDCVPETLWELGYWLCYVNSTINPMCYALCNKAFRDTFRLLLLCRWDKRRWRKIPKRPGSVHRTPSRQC
Chain of Gonadotropin-releasing hormone receptor (Homo sapiens) (P30968 whole entry, looked up): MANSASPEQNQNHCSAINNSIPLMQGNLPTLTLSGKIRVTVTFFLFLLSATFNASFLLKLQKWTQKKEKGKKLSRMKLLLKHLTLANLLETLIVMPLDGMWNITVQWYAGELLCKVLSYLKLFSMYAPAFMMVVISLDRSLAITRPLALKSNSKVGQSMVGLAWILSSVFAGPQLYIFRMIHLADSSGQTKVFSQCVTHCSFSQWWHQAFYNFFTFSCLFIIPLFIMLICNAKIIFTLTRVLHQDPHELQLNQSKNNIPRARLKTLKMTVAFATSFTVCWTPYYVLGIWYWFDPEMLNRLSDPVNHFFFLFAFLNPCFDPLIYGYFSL

Regarding `COCCOCCOCCOCCOCCO`, the Potency result in test [1], in test [2], in test [3], in [4], in test [5] and in test [6] was “inactive” each time. For the same compound, the Potency result in test [7], in test [8], in test [9], in [10], in test [11] and in test [12] was “inactive” each time. The Potency result in test [13], in [14], in test [15], in test [16] and in test [17] was “inactive” in each case.
`C=C(C)C(=O)OCCCCCCCC(C)C`: the Potency result in [1], in test [2], in test [3], in test [4], in test [5] and in [7] was “inactive” throughout. The Potency entry in test [18], in test [8], in test [9], in test [10], in test [11] and in [19] was “inactive” each time. The Potency entry in test [12], in [13], in test [20], in [14], in test [16] and in test [17] was “inactive” each time.
Regarding `O=C(c1ccccc1)C1(O)CCCCC1`, the Potency result in test [1], in test [2], in [3], in test [4], in [5] and in test [6] was “inactive” each time. The Potency result in test [7], in [18], in [8], in test [10], in [11] and in [19] was “inactive” in each case. Moreover, the Potency result in test [12], in [13], in test [20], in [14], in [15] and in test [16] was “inactive” in each case. Besides, the Potency entry in test [17] was “inactive”.
`CCN(CC)CC(=O)Oc1ccc(NC(C)=O)cc1`: the Potency result in test [1], in [2], in [3], in test [4], in test [5] and in test [6] was “inactive” in each case. The Potency entry in test [7], in test [18], in [8], in [9], in test [11] and in test [19] was “inactive” each time. Also, the Potency result in test [12], in test [13], in test [20], in test [14] and in test [16] was “inactive” throughout.
Consider `c1ccc(Nc2cccc3ccccc23)cc1`, for which the Potency in test [1] is 61.9 µM (active); in test [2], “inactive and 68.6 µM (active)”; in test [7] it was 46.4 µM (active). Also, the Potency entry in test [3], in test [4], in test [5], in test [6], in test [18] and in test [8] was “inactive” throughout. Further, the Potency entry in test [9], in test [11], in test [19], in test [12], in test [14] and in test [16] was “inactive” each time. Also, the Potency result in test [17] was “inactive”.
Consider `Cc1ccc(C2OC[C@@H]3OC(c4ccc(C)cc4)O[C@H]([C@H](O)CO)[C@@H]3O2)cc1` (stereo partly specified), for which the Potency entry in test [1], in test [2], in [3], in test [4], in test [5] and in test [6] was “inactive” each time. For the same compound, the Potency entry in test [7], in [18], in test [8], in [10], in [11] and in test [12] was “inactive” in each case. In addition, the Potency result in [13], in [20], in test [14], in test [15], in test [16] and in test [17] was “inactive” in each case.
On to `CCOC(=O)[C@H](CCc1ccccc1)N[C@@H](C)C(=O)N1Cc2ccccc2C[C@H]1C(=O)O`, for which the Potency result in [1], in test [2], in test [3], in [4], in test [5] and in test [6] was “inactive” each time. The Potency result in test [7], in test [18], in test [8], in test [9], in test [13] and in test [20] was “inactive” in each case. Further, the Potency result in test [15], in test [16] and in [17] was “inactive” in each case.
On to `O=C(O)CCC(=O)Nc1ccc(S(=O)(=O)Nc2nccs2)cc1`, for which the Potency entry in test [1], in [2], in test [3], in test [4], in test [6] and in test [7] was “inactive” in each case. Further, the Potency result in test [18], in test [8], in test [9], in [11], in test [19] and in test [12] was “inactive” in each case. The Potency result in [13], in test [14], in test [16] and in [17] was “inactive” in each case.
